Conditions in all cases: mRNA level, 48 h; actives raise or lower the signal
Read-out in test [1]: Early growth response protein 1 (EGR1) transcription factor, EGR1 (gene 1958)
Description: LTEA_HepaRG_EGR1: Life Technologies and Expression Analysis (LTEA) Assay for Early growth response protein 1 (EGR1) transcription factor using HepaRG (AID 2283490). The method in brief: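 Differentiated HepaRG cells in serum-free induction medium exposed 48 hours, duplicate, to 8 half-log concentrations up to 100 uM in 0.5% DMSO. EGR1 mRNA measured by TaqMan qRT-PCR, normalized to ACTB, GAPDH, POLR2A; bidirectional fit versus DMSO.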

Read-out in test [2]: Ezrin (EZR), EZR (gene 7430)
Description: LTEA_HepaRG_EZR: Life Technologies and Expression Analysis (LTEA) Assay for Ezrin (EZR) using HepaRG (AID 2283491). The method in brief:
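EZR transcript levels came from Fluidigm qRT-PCR and were normalized to three housekeeping genes after 48 h chemical exposure of HepaRG cells. Dosing used an 8-point half-log series with a 100 uM top concentration in 0.5% DMSO, tested in duplicate; both directions were fitted versus vehicle.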

Read-out in another test: CYP3A5 (gene 1577)
Description: LTEA_HepaRG_CYP3A5: Life Technologies and Expression Analysis (LTEA) Assay for CYP3A5 using HepaRG (AID 2283493). The essentials:
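mRNA induction or loss of CYP3A5 assessed in HepaRG after 48 h dosing, 100 uM top concentration, duplicate wells; TaqMan qRT-PCR with ACTB, GAPDH, POLR2A normalization; 0.5% DMSO as negative control.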

Read-out in test [3]: Fatty Acid-Binding Protein 1 (FABP1), FABP1 (gene 2168)
The test can be described thus: LTEA_HepaRG_FABP1: Life Technologies and Expression Analysis (LTEA) Assay for Fatty Acid-Binding Protein 1 (FABP1) using HepaRG (AID 2283494). The essentials:
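Differentiated human HepaRG cells exposed 48 h in serum-free induction medium to eight half-log concentrations up to 100 uM (0.5% DMSO), duplicate. FABP1 mRNA by qRT-PCR, normalised to ACTB, GAPDH, POLR2A; bidirectional fitting against DMSO.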

Read-out in test [4]: Cytochrome P450 4A22 (Homo sapiens) (UniProt Q5TCH4)
Description: LTEA_HepaRG_CYP4A22: Life Technologies and Expression Analysis (LTEA) Assay for Cytochrome P450 4A22 (CYP4A22) using HepaRG (AID 2283495). The essentials: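 HepaRG, 48 h post-plating -> serum-free induction medium; dosed 48 h, duplicate, 8 conc. (100 uM top, half-log), 0.5% DMSO. Readout: CYP4A22 mRNA by qRT-PCR, ACTB/GAPDH/POLR2A normalization; gain/loss fit relative to DMSO.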

Read-out in test [5]: Cytochrome P450 7A1 (Homo sapiens) (UniProt P22680)
Description: LTEA_HepaRG_CYP7A1: Life Technologies and Expression Analysis (LTEA) Assay for Cytochrome P450 7A1 (CYP7A1) using HepaRG (AID 2283496). The method in brief: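 Gene expression endpoint in human HepaRG liver cells treated for 48 h with test chemicals (up to 100 uM, 0.5% DMSO). Values come from bidirectional concentration-response fitting versus DMSO.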

Read-out in test [6]: Glutathione S-Transferase (GSTA2), GSTA2 (gene 2939)
Description: LTEA_HepaRG_GSTA2: Life Technologies and Expression Analysis (LTEA) Assay for Glutathione S-Transferase (GSTA2) using HepaRG (AID 2283497). The essentials: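 Differentiated human HepaRG cells were exposed in duplicate for 48 h in serum-free induction medium, 8 points from 100 uM top in half-log steps, 0.5% DMSO. GSTA2 mRNA was measured by TaqMan qRT-PCR, normalized to ACTB, GAPDH and POLR2A; bidirectional fit versus DMSO.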

Read-out in test [7]: Glutamate-cysteine ligase catalytic (GCLC), GCLC (gene 2729)
Description: LTEA_HepaRG_GCLC: Life Technologies and Expression Analysis (LTEA) Assay for Glutamate-cysteine ligase catalytic (GCLC) using HepaRG (AID 2283498). The method in brief: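 Differentiated HepaRG cells exposed 48 h in serum-free induction medium, eight-point half-log series topping at 100 uM in 0.5% DMSO, duplicates. GCLC mRNA by qRT-PCR normalized to ACTB, GAPDH and POLR2A, fitted bidirectionally versus DMSO.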

Read-out in test [8]: growth arrest and DNA damage 45 (GADD45G), GADD45G (gene 10912)
The test can be described thus: LTEA_HepaRG_GADD45G: Life Technologies and Expression Analysis (LTEA) Assay for growth arrest and DNA damage 45 (GADD45G) using HepaRG (AID 2283499). The method in brief: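 HepaRG, 48 h exposure, top 100 uM, half-log 8-point series, 0.5% DMSO vehicle, duplicates. Readout: GADD45G transcript by qRT-PCR (Fluidigm array), housekeeping-normalised (ACTB/GAPDH/POLR2A). Bidirectional curve fit vs DMSO baseline.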

Read-out in test [9]: Glutamate-cysteine ligase regulatory (GCLM), GCLM (gene 2730)
The test can be described thus: LTEA_HepaRG_GCLM: Life Technologies and Expression Analysis (LTEA) Assay for Glutamate-cysteine ligase regulatory (GCLM) using HepaRG (AID 2283500). The essentials: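 Human liver HepaRG cultures receive test chemicals for 48 hours at up to 100 uM in 0.5% DMSO. GCLM expression is measured by qRT-PCR and analysed for increases or decreases against vehicle.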

Read-out in test [10]: Glutathione S-transferase M3 (GSTM3), GSTM3 (gene 2947)
The test can be described thus: LTEA_HepaRG_GSTM3: Life Technologies and Expression Analysis (LTEA) Assay for Glutathione S-transferase M3 (GSTM3) using HepaRG (AID 2283501). The essentials:
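qRT-PCR read-out of GSTM3 transcript, normalized to three housekeeping genes, from human HepaRG cells after 48 h chemical exposure. Eight-point half-log series, top 100 uM, 0.5% DMSO vehicle; gain or loss fitted relative to DMSO baseline.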

Read-out in test [11]: Heat shock 70 kDa protein 1 (HSPA1A), gene 3303
Description: LTEA_HepaRG_HSPA1A: Life Technologies and Expression Analysis (LTEA) Assay for Heat shock 70 kDa protein 1 (HSPA1A) using HepaRG (AID 2283502). The essentials:
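HSPA1A induction in human HepaRG liver cells is measured after 48 h of chemical treatment (100 uM maximum, 0.5% DMSO vehicle). Expression comes from qRT-PCR normalized to endogenous controls.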

Read-out in test [12]: Hypoxia-inducible factor 1-alpha (Homo sapiens) (UniProt Q16665)
Description: LTEA_HepaRG_HIF1A: Life Technologies and Expression Analysis (LTEA) Assay for Hypoxia-inducible factor 1 (HIF1A) Trancription factor using HepaRG (AID 2283503). The method in brief: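 HepaRG, 48 h exposure, 8-pt half-log series from 100 uM, 0.5% DMSO vehicle, duplicates. Readout: HIF1A transcript by qRT-PCR (Fluidigm array), housekeeping-normalised. Bidirectional curve fit vs DMSO baseline.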

Read-out in test [13]: 3-Hydroxy-3-Methylglutaryl-CoA Synthase 2 (HMGCS2), HMGCS2 (gene 3158)
The test can be described thus: LTEA_HepaRG_HMGCS2: Life Technologies and Expression Analysis (LTEA) Assay for 3-Hydroxy-3-Methylglutaryl-CoA Synthase 2 (HMGCS2) using HepaRG (AID 2283504). The essentials: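 qRT-PCR read-out of HMGCS2 transcript, normalised to three housekeeping genes, in HepaRG cells after 48 h chemical exposure. Eight-point curves from 100 uM, half-log dilutions, 0.5% DMSO vehicle; gain or loss fitted relative to DMSO baseline.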

Read-out in another test: HGF (gene 3082)
The test can be described thus: LTEA_HepaRG_HGF: Life Technologies and Expression Analysis (LTEA) Assay for Hepatocyte Growth Facto (HGF) using HepaRG (AID 2283505). The method in brief: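 HepaRG, 48 h dosing, 8-pt half-log series from 100 uM in 0.5% DMSO, duplicates. Readout: TaqMan qRT-PCR of HGF mRNA, housekeeping-normalized; bidirectional curve fit vs DMSO baseline.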

Read-out in test [14]: Insulin Like Growth Factor 1 (IGF1), IGF1 (gene 3479)
The test can be described thus: LTEA_HepaRG_IGF1: Life Technologies and Expression Analysis (LTEA) Assay for Insulin Like Growth Factor 1 (IGF1) using HepaRG (AID 2283506). The method in brief:
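Using human HepaRG liver cells, IGF1 transcript induction or suppression is measured 48 h after dosing across eight concentrations capped at 100 uM. Values derive from bidirectional concentration-response fitting with DMSO as baseline.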

Read-out in test [15]: Intercellular Adhesion Molecule 1 (ICAM1), ICAM1 (gene 3383)
Description: LTEA_HepaRG_ICAM1: Life Technologies and Expression Analysis (LTEA) Assay for Intercellular Adhesion Molecule 1 (ICAM1) using HepaRG (AID 2283507). The method in brief:
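HepaRG, 48 h exposure, 8-pt half-log series from 100 uM, 0.5% DMSO vehicle, duplicates. Readout: TaqMan qRT-PCR mRNA, housekeeping-normalized (ACTB/GAPDH/POLR2A). Bidirectional curve fit vs DMSO baseline.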

Read-out in test [16]: Insulin-like growth factor-binding protein 1 (IGFBP1), IGFBP1 (gene 3484)
Description: LTEA_HepaRG_IGFBP1: Life Technologies and Expression Analysis (LTEA) Assay for Insulin-like growth factor-binding protein 1 (IGFBP1) using HepaRG (AID 2283508). The essentials:
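qRT-PCR mRNA read-out (TaqMan, Fluidigm array), normalised to three housekeeping genes; HepaRG cells, 48 h exposure, 8-pt half-log series from 100 uM, 0.5% DMSO vehicle; bidirectional curve fit vs DMSO baseline.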

Read-out in test [17]: Interleukin 6 (IL6), IL6 (gene 3569)
Description: LTEA_HepaRG_IL6: Life Technologies and Expression Analysis (LTEA) Assay for Interleukin 6 (IL6) using HepaRG (AID 2283509). The essentials:
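HepaRG cells exposed in duplicate for 48 h to eight half-log concentrations, top 100 uM, in 0.5% DMSO serum-free induction medium. mRNA measured by qRT-PCR, normalized to ACTB, GAPDH and POLR2A. Bidirectional fit versus DMSO.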

Each structure is given as a SMILES string. The source made the active and inactive calls. The calls were made as follows: active = hit-call score of the fitted dose curve at least 0.9, where 1 is the maximum; inactive = score below 0.9.

By AC50 is commonly meant the midpoint of the concentration-response curve, whichever way the signal moves.

Sequence of Hypoxia-inducible factor 1-alpha (Homo sapiens) (Q16665 whole entry, looked up): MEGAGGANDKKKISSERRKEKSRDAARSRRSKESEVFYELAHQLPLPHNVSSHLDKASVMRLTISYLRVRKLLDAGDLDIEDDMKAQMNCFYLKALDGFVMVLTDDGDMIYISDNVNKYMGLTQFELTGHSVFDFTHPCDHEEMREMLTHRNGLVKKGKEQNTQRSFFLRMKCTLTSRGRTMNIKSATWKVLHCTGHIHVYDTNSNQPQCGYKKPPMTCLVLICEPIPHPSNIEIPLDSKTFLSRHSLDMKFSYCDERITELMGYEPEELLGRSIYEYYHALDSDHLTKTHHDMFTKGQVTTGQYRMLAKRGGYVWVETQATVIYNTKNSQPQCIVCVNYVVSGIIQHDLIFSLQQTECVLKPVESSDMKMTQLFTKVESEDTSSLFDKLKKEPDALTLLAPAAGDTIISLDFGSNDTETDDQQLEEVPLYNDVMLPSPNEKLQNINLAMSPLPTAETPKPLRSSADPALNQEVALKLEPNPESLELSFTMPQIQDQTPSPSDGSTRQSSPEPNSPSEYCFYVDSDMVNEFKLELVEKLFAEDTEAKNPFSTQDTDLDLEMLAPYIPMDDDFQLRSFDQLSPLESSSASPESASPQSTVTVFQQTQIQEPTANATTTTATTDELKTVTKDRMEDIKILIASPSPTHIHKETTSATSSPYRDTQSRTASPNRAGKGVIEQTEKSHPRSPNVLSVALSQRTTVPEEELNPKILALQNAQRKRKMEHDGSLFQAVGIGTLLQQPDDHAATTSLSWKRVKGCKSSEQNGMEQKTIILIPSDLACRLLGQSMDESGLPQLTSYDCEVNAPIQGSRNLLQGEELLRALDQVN

`Cc1ccc(-c2cc(C(F)(F)F)nn2-c2ccc(S(N)(=O)=O)cc2)cc1`: the call in test [1], in test [2], in test [4], in [5], in test [9] and in test [10] was inactive. The call (in test [11]; in test [12]; with HGF (gene 3082); in test [16]) was inactive. The AC50 with CYP3A5 (gene 1577) was 82 µM (active); in test [3], 50 µM (active); in [6], 82.1 µM (active); in [7], 50 µM (active); in test [8], 67.5 µM (active); in test [13], 73.7 µM (active). Further, the AC50 is 81.3 µM (active) in [14], 50 µM (active) in test [15] and 81.4 µM (active) in test [17].
Consider `Nc1nc(Cl)nc2c1ncn2[C@H]1C[C@H](O)[C@@H](CO)O1`, for which the AC50 is 0.272 µM (active) in test [1]; 0.481 µM (active) with CYP3A5 (gene 1577); 1.33 µM (active) in [3]; 5.92 µM (active) in test [4]; 1.2 µM (active) in test [5]; 1.76 µM (active) in [6]. Besides, the AC50 in [7] was 1.24 µM (active); in test [8], 5.75 µM (active); in test [13], 1.49 µM (active); in test [14], 2.39 µM (active); in test [16], 4.82 µM (active); in test [17], 16.1 µM (active). Also, the call in test [2], in [9], in test [11] and in test [15] was inactive.
In the case of `Cc1c(C)c2c(c(C)c1O)CCC(C)(COc1ccc(CC3SC(=O)NC3=O)cc1)O2` (stereo not given), the AC50 in test [1] was 88.3 µM (active); with CYP3A5 (gene 1577), 15.8 µM (active); in [4], 25.8 µM (active); in [5], 92.7 µM (active); in test [6], 23.2 µM (active); in [7], 93.6 µM (active). The AC50 was 19.1 µM (active) in test [8]; 50 µM (active) in test [11]; 66.8 µM (active) in test [12]; 50 µM (active) in [16]; 88.2 µM (active) in test [17]. Further, the call (in [2]; in [9]; with HGF (gene 3082); in [15]) was inactive.
In the case of `CC(=O)[C@@]1(O)CC[C@H]2[C@@H]3CCC4=CC(=O)CC[C@]4(C)[C@H]3CC[C@@]21C`, the compound was called inactive in test [1], in test [2], in [6], in test [7], in test [8] and in test [11]. Also, the compound was classed as inactive (in the test with HGF (gene 3082); in test [15]; in test [16]; in test [17]).
